GoLoco inh red: inhibitors of human Gai1-RGS12 GoLoco interaction (red fluorophore); AID 880; Potency, µM (top dose mostly 61.6 µM), inactives show at the highest dose activity, negative = inhibition, actives largely listed as inhibitors; P63096; 230,000 tested, 0.44% active; Gai1:RGS12 GoLoco peptide FP, rhodamine, 10 min; active = well fitted inhibition curve with a large enough effect, not every such curve was filed as active; inactive = no such curve, though single readings can be large or run the other way; note: nearly all actives have a fitted effect of over 30% in size
VDR inhibitor: inhibitors of human vitamin D receptor | VDR-SRC2-3 peptide fluorescence polarization, 2 h | Potency, µM, for the others: max response, negative = inhibition, most hits filed as inhibitors | 400,000 tested, 0.93% active
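Inhibition of the VDR/SRC2-3 peptide interaction is quantified by fluorescence polarization. Compounds (23 nl, pintool) incubate with the reagents for 2 hours at ambient room temperature.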
TexasRed fluor: counter-screen for TRb-SRC2 inhibitors: fluorescence interference | AID 1479 | 280,000 tested, 0.29% active | Potency, µM (highest dose often 106 µM), for inactives: at the highest dose fluorescence change, negative = quenching | TRb/SRC2 Texas Red total fluorescence interference; active = well fitted curve in either direction with a large enough effect; inconclusive = small, poorly fitted or top-dose-only effect
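Flags fluorescent or light-absorbing compounds by total fluorescence, S + 2P, at 555 nm excitation and 632 nm emission. Mixture: 20 nM Texas Red SRC2 peptide, 0.6 uM human TRb LBD, 1 uM T3, 5% DMSO; compound exposure 5 h at ambient temperature.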
GCN5L2 inh: GCN5L2 (KAT2A) acetyltransferase inhibition; Q92830; GCN5L2 HAT assay, ThioGlo1 CoA-SH fluorescence; Potency, µM (highest dose often 58.9 µM), for inactives: top-dose activity change, negative = inhibition, hits mostly inhibitors; 390,000 tested, 0.21% active
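Enzyme at 20nM final was mixed with library compounds for 15 min at room temperature. Peptide H3(1-25) at 75uM, acetyl-CoA at 70uM and ThioGlo1 at 50uM were then added. Plates were read immediately and after 20 min (Ex340nm/Em540nm).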
TRb SRC2 PPI: disrupts binding of human TR beta to SRC2; P10828; TRbeta-SRC2 peptide binding, fluorescence polarization; receptor liganded with 1 µM T3; Potency, µM (series often up to 106 µM), inactives show at the top dose activity change, negative = inhibition, actives largely listed as inhibitors; 280,000 tested, 0.065% active; AID 1469;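 note: plate controls were bound peptide for no effect and peptide without receptor for full effect; nearly all actives have a fitted effect of over 50% in size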
Target sequence (P10828 whole entry, looked up): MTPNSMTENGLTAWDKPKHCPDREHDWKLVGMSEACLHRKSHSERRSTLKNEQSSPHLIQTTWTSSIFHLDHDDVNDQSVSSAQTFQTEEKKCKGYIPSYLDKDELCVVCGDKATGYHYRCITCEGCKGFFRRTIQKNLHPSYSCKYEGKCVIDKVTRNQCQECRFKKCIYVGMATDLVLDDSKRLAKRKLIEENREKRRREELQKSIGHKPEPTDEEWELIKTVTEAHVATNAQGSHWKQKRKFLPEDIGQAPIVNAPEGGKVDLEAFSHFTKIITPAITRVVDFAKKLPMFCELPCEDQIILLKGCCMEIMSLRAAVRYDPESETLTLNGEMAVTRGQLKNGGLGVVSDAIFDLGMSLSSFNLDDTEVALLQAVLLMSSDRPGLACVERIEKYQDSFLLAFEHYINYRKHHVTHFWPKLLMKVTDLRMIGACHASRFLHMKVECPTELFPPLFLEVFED
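Polarization signal, normalized between peptide-alone and full complex controls, measured compound effects on T3-liganded human TRb LBD (0.6 uM) binding 20 nM Texas Red SRC2 peptide after 5 hr.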
Starred values were filed as active, the others as inactive; ? = inconclusive; . = no result given; ! = repeats disagree; [ ] = dose if it differs, or a comment. An excerpt weighted towards active compounds, which were near 1.2% of everything screened. Unless noted, calls come from the whole dose curve; as a rule, active = well fitted curve in the direction sought with a large enough effect; inconclusive = small, poorly fitted or top-dose-only effect, or another doubt; inactive = no such curve, though single readings can be large; an effect the other way counts as inactive or inconclusive. Unless noted, % is set by controls: 0 for no effect and ±100 for the full control effect; potency is the fitted concentration of half-maximal effect.

SMILES	GoLoco inh red	VDR inhibitor	TexasRed fluor	GCN5L2 inh	TRb SRC2 PPI
C[N+]1(C)C2CCC1CC(OC(=O)c1ccco1)C2 (stereo not given)	10µM*	12%	-1%	-29%	0%
CCCCC/C=C\C/C=C\C/C=C\C/C=C\CCCC(=O)N(Cc1ccc(O)c(Cl)c1)Cc1ccc(O)c(Cl)c1	40µM*	14µM*	3%	?	8%
CCCCN(CC)C(=O)SCCC	.	.	1%[201 µM]	.	4%[201 µM]
COc1ccc(/C=C2/C(=O)NC(=O)N(Cc3ccco3)C2=O)cc1	15%	.	0%	?	-2%
O=[As](O)(O)O	.	.	-1%[201 µM]	.	-2%[201 µM]
CCCC[N+]12CCC(CC1)C(C(O)(c1ccccc1)c1ccccc1)C2 (stereo not given)	-13%	1%	0%	-7%	0%
CCOP(=O)(OCC)C(NC(=O)c1cccc(C)c1)C(Cl)(Cl)Cl (stereo not given)	3%	?	-3%	2%	0%
O=C1Nc2cc(Cl)c(Cl)cc2N2CCNC[C@H]12	3%	25µM*	-1%	-13%	2%
CCCCCCCCCCCCC1=C(OC(C)=O)C(=O)c2ccccc2C1=O	.	.	0%[201 µM]	.	-9%[201 µM]
O=[N+]([O-])/C=C/c1ccc2c(c1)OCO2	.	7.1µM*	.	-30%	.
CCOP(=O)(OCC)C(NC(=O)c1ccccc1C)C(Cl)(Cl)Cl (stereo not given)	-12%	-13%	3.2µM*[quencher]	0%	0%[53 µM]
Clc1ccc([C@@]2(Cn3cncn3)C[C@@H](Br)CO2)c(Cl)c1	.	.	-3%[201 µM]	.	-8%[201 µM]
CCOC(=O)COc1cc(-c2nn(C)c(OC(F)F)c2Cl)c(F)cc1Cl	.	.	2%[201 µM]	.	-1%[201 µM]
Cc1nn(-c2cc(NS(C)(=O)=O)c(Cl)cc2Cl)c(=O)n1C(F)F	.	.	-1%[201 µM]	.	-4%[201 µM]
O=[N+]([O-])c1ccc(Oc2ccc(Cl)cc2Cl)cc1	.	.	0%[201 µM]	.	0%[201 µM]
COC(=O)C1=CO[C@@H](C)[C@@H]2CN3CCc4c([nH]c5cc(OC)ccc45)[C@@H]3C[C@H]12	-3%	79µM*	0%	.	-1%
O=C1c2ccccc2C(=O)N1SC1CCCCC1	2%	20µM*	-5%	6%	-3%
CC(C)(C)C(=O)[C@H](Oc1ccc(Cl)cc1)n1cncn1	.	.	-2%[201 µM]	.	-7%[201 µM]
O=C(O)CC1OCC=C2CN3CCC45C6=CC(=O)C(=O)C([N+](=O)[O-])=C6NC4C1C2CC35 (stereo not given)	-5%	79µM*	-11%	-15%	?
Cc1c(COC(=O)C2C(/C=C(\Cl)C(F)(F)F)C2(C)C)cccc1-c1ccccc1 (stereo not given)	.	.	0%[201 µM]	.	-5%[201 µM]
CCOP(=O)(OCC)SCCSCC	.	.	1%[201 µM]	.	0%[201 µM]
CCC(C=C[C@@H]1OC(=O)C=C[C@H]1C)=C[C@H](C)CC=CC(C)=C[C@@H](C)C(=O)[C@@H](C)[C@H](O)[C@@H](C)CC(C)=CC(=O)O	2%[0.551 µM]	1.6µM*	0%[2.82 µM]	-18%[2.33 µM]	1%[2.82 µM]
CCOc1cc(C(C)(C)C)ccc1C1COC(c2c(F)cccc2F)=N1 (stereo not given)	.	.	0%[201 µM]	.	0%[201 µM]
O=c1oc2ccccc2c(O)c1C(c1ccc([N+](=O)[O-])cc1)c1c(O)c2ccccc2oc1=O	7%	?	-2%	22µM*	11%
Cc1ccc(-c2cn3c(=S)[nH]nc3s2)cc1	1%	-14%	0%	14µM*	-5%
SMILES	GoLoco inh red	VDR inhibitor	TexasRed fluor	GCN5L2 inh	TRb SRC2 PPI
COc1ccc(/C=C2\C(=O)NC(=S)N(C)C2=O)cc1C	10%	45µM*	-4%	-2%	0%
COC(=O)/C(C)=C\CC12OC(C)(C)C3CC(C=C4C(=O)c5c(OC)c6c(c(CC=C(C)C)c5OC431)OC(C)(CCC=C(C)C)C=C6)C2=O (stereo not given)	-1%	2µM*	-3%	-27%	1%
N[C@H](Cc1ccc2oc3cc(=O)c4ccccc4c-3nc2c1)C(=O)O	3.5µM*	.	.	.	.
CCCCC/C=C\C/C=C\C/C=C\C/C=C\CCCC(=O)Nc1ccc(O)cc1C	9%	0%	3.5µM*![quencher]	-17%	-16%
CCCCCCCCn1sccc1=O	3%	3.5µM*	-2%[201 µM]	?	-28%[201 µM]
O=C1c2cccc3cccc(c23)C(=O)N1/N=C/c1c(O)n(-c2ccccc2)c(=O)[nH]c1=O	16µM*	-23%	0%	-11%	-2%
COc1cc2c(ccc3c4cc(OC)c(OC)cc4c[n+](C)c23)cc1O	.	-5%	.	.	.
C[C@@H]1O[C@H](C[N+](C)(C)C)CS1	32µM*	6%	0%	?	-2%
COc1ccc(CN2C(=O)NC(=O)/C(=C/c3ccc([N+](=O)[O-])o3)C2=O)cc1	214%	.	?	22µM*	?
CCNC(=O)NC(=O)/C(C#N)=N/OC	.	.	1%[201 µM]	.	10%[201 µM]
CN(C)c1c([N+](=O)[O-])cc(N2C(=O)C=CC2=O)cc1[N+](=O)[O-]	.	16µM*	.	.	.
CC1(C)CN=C(NN=C(/C=C/c2ccc(C(F)(F)F)cc2)/C=C/c2ccc(C(F)(F)F)cc2)NC1	.	.	-1%[201 µM]	.	2%[201 µM]
CNC(=O)OCCc1nccn1C	0%	5%	-1%	1%	3%
O=C1C=CC(=O)c2ccccc21	.	.	-6%[201 µM]	.	-5%[201 µM]
Nc1cccc(Cl)c1Cl	.	.	-3%[201 µM]	.	2%[201 µM]
ClC1=C(Cl)C2(Cl)C3C4OC4C(Cl)C3C1(Cl)C2(Cl)Cl (stereo not given)	.	.	-1%[201 µM]	.	8%[201 µM]
O=[N+]([O-])c1ccccc1O	1%	.	-2%	.	7%
C[C@@H]([C@@H](O)c1ccccc1)N(C)C(=O)Cc1ccccc1	.	4%	.	.	.
COC(=O)C1=C(C(=O)OC)SC2(S1)C(C(=O)OC)=C(C(=O)OC)Sc1c2ssc1=O	.	2µM*	.	.	.
Cc1ccc(O)cc1	-4%	3%	-1%	4%	-2%
C[n+]1c2cc(N)ccc2cc2ccc(N)cc21	-42%	25µM*!	0%	?	12%
CC[N+](C)(CC)CCCOC(=O)C(O)(c1ccccc1)C1CCCCC1 (stereo not given)	6.3µM*	-19%	0%	-3%	5%
N#C/C(=C\c1ccc(O)c(O)c1)C(=O)NCCCNC(=O)/C(C#N)=C/c1ccc(O)c(O)c1	10%	?	-6%	-27%	10%
O=C1NC(=O)C(Sc2ccccc2[N+](=O)[O-])C(=O)N1	.	40µM*	.	-17%	.
COP(=S)(OC)SCn1nnc2ccccc2c1=O	2%	22µM*	0%[201 µM]	40µM*	-1%[201 µM]
CC(Oc1ccc(Cl)cc1Cl)C(=O)O (stereo not given)	.	.	0%[201 µM]	.	2%[201 µM]

High-throughput results deposited in PubChem BioAssay by National Center for Advancing Translational Sciences (NCATS).
